We go through 37 compounds from PMC5540273 (PLoS ONE, 2017).
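Note: KINOMEscan kinase panel screen.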

In the experiment the test system is WEE2. Particulars: concentration: 1 μM,replicates: in singlicate; n = 1.
As for `CS(=O)(=O)Nc1ccc(-c2ccnc3[nH]ccc23)cc1` [GSK993273], the “%Inh” value is listed as 0%. Then `O=C(NCC1CC1)c1ccc(-c2cc(C(=O)NC3CC3)ccc2F)cc1` [GW810445], with 0%; and `Cc1cccc2c(-c3ccncc3)c(-c3ccc(F)cc3)nn12.Cl` [GW461487], with 11%. With `Cn1ccc2ncnc(Oc3ccc(NC(=O)Nc4cnn(C(C)(C)C)c4)c(Cl)c3)c21`, the “%Inh” value came out at 5%.

Take `Cn1cc(-c2cccc3c(N)c(C(N)=O)nnc23)cn1`: the “%Inh” value amounted to 18%. Under `C[C@@H]1CCN(C(=O)N2CCCC2)C[C@@H]1N(C)c1ncnc2[nH]ccc12` stands 0%; under `Cl.Nc1n[nH]c2cc(-c3ccccn3)ccc12` [GSK2189892], 0%. Regarding `Cl.c1ccc(Oc2ccc(Nc3ccnc4cc(-c5ccc(CN6CCNCC6)o5)ccc34)cc2)nc1` [GW567142], the “%Inh” value turned out to be 0%.

As for `CCNCC(Cc1ccccc1)NC(=O)c1cc(Br)c(-c2ccnc3[nH]ccc23)s1.Cl.Cl` (stereo not shown) [GSK1383280], the “%Inh” value is recorded as 7%. For `Cc1ccc(Nc2ccnc(Nc3ccc4c(c3)CS(=O)(=O)C4)n2)cc1O.Cl` [GW579362], the “%Inh” value came to 98.3%. Under `COc1cccc(C2=C(Nc3cccc(Cl)c3)C(=O)NC2=O)c1` [SB-341556] stands 0%; under `CCN1CCN(CCCC(=O)Nc2n[nH]c3nc(-c4ccc(O)cc4)c(Br)cc23)CC1` [SB-731579], 29%. Under `CSc1nccc(-c2c(-c3ccc(F)cc3)ncn2CCCN2CCOCC2)n1.Cl` [SB-217146] stands 1%; under `COc1cc2nccc(Nc3ccc(Oc4ccccc4)cc3)c2cc1OC.Cl` [GI261656], 0%; under `CS(=O)c1ccc(-c2coc3ccc(-c4n[nH]c(=O)o4)cc23)cc1` (stereo not shown), 16%. Then `Cn1ccc2ncnc(Oc3ccc(NC(=O)Nc4ccnc(C(F)(F)F)c4)c(Cl)c3)c21`, with 30%; and `CN1CCN(CCCNc2nccc(-c3c(-c4ccc(F)cc4)nn4cc(C(N)=O)ccc34)n2)CC1` [GW622475], with 0%; and `O=C(NOCC1CC1)c1cc(Br)c(F)c(F)c1Nc1ccc(I)cc1Cl`, with 0%. Take `COc1cccc(CNC(=O)NC2CCN(c3ccnc(Nc4cc(OC)c(OC)c(OC)c4)n3)C2)c1` (stereo not shown) [GSK1379765]: the “%Inh” value stood at 9%.

Regarding `COc1cc(Nc2nccc(N3CCC(NC(=O)c4cccc(C#N)c4)C3)n2)cc(OC)c1OC` (stereo not shown) [GSK1379751], the “%Inh” value is recorded as 0%. Then `COC(=O)c1cccc(NC(=O)NC2CCN(c3ccnc(NCc4ccc(F)cc4)n3)CC2)c1` [GSK1379860], with 8%; and `Cn1ccc2ncnc(Oc3ccc(NC(=O)Nc4cc(C(C)(C)C)on4)c(Cl)c3)c21`, with 23%. Under `O=C1NCCc2[nH]c(-c3ccncc3)cc21` stands 0%. Turning to `Nc1nccc(-c2ccc3c(N)n[nH]c3c2)n1` [GSK1034945], the “%Inh” value was found to be 0%.

As for `CC(=O)Nc1ccc(-c2cc3ncnc(SCC(=O)O)c3s2)cc1`, the “%Inh” value stood at 4%. Then `NC(=O)c1ccc(-c2cc3ncnc(SCC(=O)O)c3s2)cc1`, with 0%. Then `Cc1cccc(-c2nc(Nc3ccncc3)c3sccc3n2)n1` [GW869641], with 11%; and `Cn1ccc2ncnc(Oc3ccc(NC(=O)Nc4cncc(C(F)(F)F)c4)c(Cl)c3)c21`, with 7%; and `OCCn1cc(-c2cnc3nnn(Cc4ccc5ncccc5c4)c3n2)cn1`, with 0%.

Take `C[C@@H]1CNc2c(sc3ccc4nc(-c5ccc(O)cc5)ccc4c23)C(=O)N1`: the “%Inh” value was 0%.

As to `FC(F)(F)c1cc(Br)cc(Nc2nccc(-c3cnn4ncccc34)n2)c1` [GW810578], the “%Inh” value came to 70%.

For `NC(=O)Nc1sc(-c2ccc(F)cc2)cc1C(N)=O` [GW789449], the “%Inh” value is given as 11%. Under `c1ccc(Oc2ccc(Nc3ccnc4ccc(-c5ccccn5)cc34)cc2)cc1` [GW407034] stands 0%; under `CCn1c(-c2nonc2N)nc2cncc(CNC3CCNCC3)c21.Cl` [SB-747651], 7%. Then `CN(c1ccccc1CNc1nc(Nc2ccc3c(c2)CC(=O)N3)ncc1C(F)(F)F)S(C)(=O)=O`, with 0%. Under `Cc1ccc(C(=O)Nc2ccc(Oc3ccc4nc(NC(=O)C5CC5)cn4c3)c(F)c2)c(=O)n1-c1ccccc1` stands 0%; under `C[C@@H](Oc1cc(-n2cnc3ccc(-c4ccncc4)cc32)sc1C(N)=O)c1ccccc1Cl` [GSK483724], 1%.
